Structures can show the parent of a compound that is named as a salt. ± gives the standard deviation of the averaged measurements.
Tests used:
Test in all cases: growth (OD600 after 10 h); higher = more growth (less inhibition)
[1] = system: E. coli TESEC Alr+ wild-type control; conditions: compound 0.1 mM; raw OD600 reference: median of DMSO wells 0.241, cell-free background 0.041
Procedure: (§1)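 TESEC Mtb Alr E. coli, or the Alr+ wild-type control, in 384-well plates with Prestwick library compounds at 0.1 mM and 1% DMSO, across arabinose induction levels of 1E3 to 1E7 nM. Growth is read as OD600 after 10 h at 37 °C in triplicate biological replicates.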

E. coli TESEC Mtb Alr [2] = conditions: compound 0.1 mM
Procedure: as §1

E. coli TESEC Mtb Asd = conditions: compound 0.1 mM
Procedure: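 TESEC E. coli strains in which the native enzyme is deleted and replaced by arabinose-inducible Mtb Asd, DapB, CysH or TrpD, each grown in its selective medium. Strains were screened against the Prestwick library at 0.1 mM and 1% DMSO in 384-well format at low and high arabinose induction. Growth is read as OD600 after 10 h in triplicate.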

[3] = system: E. coli TESEC Alr+ wild-type control; conditions: compound 0.1 mM; raw OD600 reference: median of DMSO wells 0.49, cell-free background 0.052
Procedure: (§2)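 TESEC Mtb Alr E. coli (ΔaraC ΔtolC ΔentC Δalr ΔdadX, arabinose-inducible Mtb Alr) or the Alr+ wild-type control strain, grown in defined M9-fructose medium without D-alanine in 96-well plates with Prestwick library compounds at 0.1 mM and 1% DMSO. Low Alr induction is 0.1 µM arabinose and high induction is 10 mM arabinose.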

E. coli TESEC Mtb Alr [4] = conditions: compound 0.1 mM; remark: listed apart in the source
Procedure: as §2

[5] = arabinose 1000 nM, raw OD600 reference: median of DMSO wells 0.294, cell-free background 0.041
[6] = arabinose 10000 nM, raw OD600 reference: median of DMSO wells 0.264, cell-free background 0.041
[7] = arabinose 100000 nM, raw OD600 reference: median of DMSO wells 0.201, cell-free background 0.041
[8] = arabinose 1000000 nM, raw OD600 reference: median of DMSO wells 0.193, cell-free background 0.041
[9] = arabinose 10000000 nM, raw OD600 reference: median of DMSO wells 0.146, cell-free background 0.041
[10] = arabinose induction (level): High, raw OD600 reference: median of DMSO wells 0.331, cell-free background 0.041
[11] = arabinose induction (level): Low, raw OD600 reference: median of DMSO wells 0.417, cell-free background 0.041
[12] = arabinose 100 nM, raw OD600 reference: median of DMSO wells 0.413, cell-free background 0.052
[13] = arabinose 10000000 nM, raw OD600 reference: median of DMSO wells […], cell-free background 0.052

Row | Compound | growth [1] | growth (E. coli TESEC Mtb Alr [2]; [5]) | growth (E. coli TESEC Mtb Alr [2]; [6]) | growth (E. coli TESEC Mtb Alr [2]; [7]) | growth (E. coli TESEC Mtb Alr [2]; [8]) | growth (E. coli TESEC Mtb Alr [2]; [9]) | growth (E. coli TESEC Mtb Asd; [10]) | growth (E. coli TESEC Mtb Asd; [11]) | growth [3] | growth (E. coli TESEC Mtb Alr [4]; [12]) | growth (E. coli TESEC Mtb Alr [4]; [13])
1 | CO[C@@]1(NC(=O)CSCC#N)C(=O)N2C(C(=O)O)=C(CSc3nnnn3C)CS[C@@H]21 [Cefmetazole sodium salt] | 0.0393 ± 0.0013 | 0.0392 ± 0.0012 | 0.0395 ± 0.00076 | 0.0392 ± 0.0027 | 0.03973 ± 5.8e-05 | 0.03957 ± 0.00025 | 0.0524 ± 0.0042 | 0.0557 ± 0.0072 | 0.0516 ± 0.012 | 0.0461 ± 0.00055 | 0.0549 ± 0.0037
2 | Cc1ccc(S(=O)(=O)NC(=O)NN2CC3CCCC3C2)cc1 (configuration not stated) [Gliclazide] | 0.244 ± 0.012 | 0.309 ± 0.0099 | 0.271 ± 0.0064 | 0.222 ± 0.017 | 0.192 ± 0.0036 | 0.177 ± 0.0042 | 0.298 ± 0.032 | 0.364 ± 0.071 | 0.518 ± 0.074 | 0.404 ± 0.02 | 0.372 ± 0.0073
3 | C[C@H](CCC(=O)O)[C@H]1CC[C@H]2[C@@H]3C(=O)C[C@@H]4CC(=O)CC[C@]4(C)[C@H]3CC(=O)[C@]12C [Dehydrocholic acid] | 0.252 ± 0.0042 | 0.252 ± 0.062 | 0.25 ± 0.012 | 0.186 ± 0.022 | 0.183 ± 0.0057 | 0.138 ± 0.0079 | 0.329 ± 0.068 | 0.33 ± 0.07 | 0.569 ± 0.034 | 0.406 ± 0.0045 | 0.3 ± 0.0058
4 | CC1=C(C(=O)O)N2C(=O)[C@@H](NC(=O)[C@H](N)c3ccc(O)cc3)[C@H]2SC1 [Cefadroxil] | 0.255 ± 0.012 | 0.2848 ± 0.0015 | 0.274 ± 0.011 | 0.217 ± 0.011 | 0.199 ± 0.002 | 0.137 ± 0.0042 | 0.294 ± 0.035 | 0.444 ± 0.13 | – | 0.427 ± 0.012 | 0.326 ± 0.011
5 | CC(N)CCCC(C)(C)O (configuration not stated) [Heptaminol hydrochloride] | 0.252 ± 0.0036 | 0.285 ± 0.011 | 0.26 ± 0.013 | 0.204 ± 0.04 | 0.1796 ± 0.0016 | 0.141 ± 0.0064 | 0.357 ± 0.015 | 0.442 ± 0.022 | – | 0.407 ± 0.011 | 0.36 ± 0.0092
6 | O=C(O)c1cn(-c2ccc(F)cc2)c2cc(N3CCNCC3)c(F)cc2c1=O [Sarafloxacin] | 0.0422 ± 0.00026 | 0.0454 ± 0.0031 | 0.0399 ± 0.0003 | 0.04133 ± 0.00015 | 0.0405 ± 0.0013 | 0.0412 ± 0.0021 | 0.0475 ± 0.0021 | 0.047 ± 0.0013 | 0.0534 ± 0.00044 | 0.0545 ± 0.00093 | 0.0532 ± 0.0002
7 | C[C@@H]1CN(c2c(F)c(N)c3c(=O)c(C(=O)O)cn(C4CC4)c3c2F)C[C@H](C)N1 [Sparfloxacin] | 0.0414 ± 0.0019 | 0.0409 ± 0.0011 | 0.0398 ± 0.0002 | 0.0433 ± 0.0046 | 0.04 ± 0.00078 | 0.04067 ± 0.00038 | 0.04863 ± 0.0004 | 0.0462 ± 0.0031 | 0.0553 ± 0.0029 | 0.0536 ± 0.0018 | 0.051 ± 0.00046
8 | COc1ccc(OC)c(C(O)CNC(=O)CN)c1 (configuration not stated) [Midodrine hydrochloride] | 0.243 ± 0.0087 | 0.291 ± 0.0075 | 0.281 ± 0.0091 | 0.204 ± 0.02 | 0.186 ± 0.0048 | 0.141 ± 0.0067 | 0.4 ± 0.017 | 0.505 ± 0.02 | – | 0.424 ± 0.0079 | 0.341 ± 0.008
9 | O=C(O)c1ccccc1Nc1cccc(C(F)(F)F)c1 [Flufenamic acid] | 0.0528 ± 0.00081 | 0.05003 ± 0.00047 | 0.04063 ± 0.00038 | 0.0593 ± 0.0024 | 0.04467 ± 0.00032 | 0.05807 ± 0.00038 | 0.0691 ± 0.017 | 0.0784 ± 0.0046 | – | 0.0904 ± 0.038 | 0.0543 ± 0.00078
10 | CC(=O)S[C@@H]1CC2=CC(=O)CC[C@]2(C)[C@H]2CC[C@@]3(C)[C@@H](CC[C@@]34CCC(=O)O4)[C@H]12 [Spironolactone] | 0.121 ± 0.0068 | 0.0986 ± 0.051 | 0.0753 ± 0.0019 | 0.0921 ± 0.027 | 0.06897 ± 0.00051 | 0.112 ± 0.0019 | 0.167 ± 0.021 | 0.313 ± 0.041 | 0.331 ± 0.022 | 0.389 ± 0.026 | 0.0959 ± 0.016
11 | CCOCCn1c(N2CCCN(C)CC2)nc2ccccc21 [Emedastine] | 0.223 ± 0.007 | 0.288 ± 0.0092 | 0.25 ± 0.0071 | 0.211 ± 0.052 | 0.164 ± 0.0048 | 0.135 ± 0.004 | 0.291 ± 0.075 | 0.328 ± 0.058 | 0.514 ± 0.081 | 0.415 ± 0.012 | 0.337 ± 0.013
12 | CCn1cc(C(=O)O)c(=O)c2cc(F)c(N3CCNCC3)nc21 [Enoxacin] | 0.0456 ± 0.0012 | 0.0427 ± 0.0002 | 0.03917 ± 0.00031 | 0.0439 ± 0.0015 | 0.0411 ± 0.0025 | 0.0452 ± 0.0001 | 0.0919 ± 0.024 | 0.0687 ± 0.0059 | – | 0.0588 ± 0.0019 | 0.05293 ± 0.00025
13 | CCC1(C)CC(=O)NC1=O (configuration not stated) [Ethosuximide] | 0.2481 ± 0.002 | 0.287 ± 0.014 | 0.267 ± 0.0062 | 0.219 ± 0.016 | 0.1876 ± 0.0001 | 0.141 ± 0.003 | 0.38 ± 0.03 | 0.417 ± 0.026 | – | 0.4152 ± 0.0041 | 0.368 ± 0.019

From the supplement of paper PMC9262897, “Low-cost anti-mycobacterial drug discovery using engineered E. coli” (Nature Communications, 2022)
